Screens (PubChem BioAssay)
Only some compounds are listed: those with a hit (about 21% of all), similar ones and a draw of the others.
Pf growth 48h – P. falciparum growth inhibition at 48 hours (one generation); P. falciparum luciferase growth in erythrocytes, 48 h; 310,000 tested, 5.9% active; Potency, µM (highest dose often 28.7 µM), actives largely listed as inhibitors; active means well fitted inhibition curve with a large enough effect; inconclusive means small, poorly fitted or top-dose-only effect, or another doubt; inactive means no such curve, though single readings can be large or run the other way
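Erythrocytes infected with P. falciparum carrying an integrated firefly luciferase reporter (2% hematocrit, 0.1% parasitemia final) were exposed to compounds in RPMI 1640 with 0.5% Albumax at 37 C, 5% CO2. Growth inhibition was scored as reduced luminescence.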
SARS PLP yeast – inhibitors of SARS-CoV papain-like protease in yeast. S. cerevisiae expressing SARS-CoV PLpro, growth rescue. 330,000 tested, 0.19% active. Potency, µM (series often up to 32.9 µM), usual class: activators; further: nearly all actives have a fitted effect of over 55% in size
Cycloheximide cs – affects cycloheximide protein synthesis inhibition readout, counter-screen; 300,000 tested, 12% active; max response, %; cell reporter, cycloheximide protein synthesis inhibition counterscreen; in the data active means max response mostly above about 13%, no sharp cut-off; inactive means mostly below about 14%; further: read at 38.3 µM for the half of the compounds with a filed dose
Pf growth 96h – P. falciparum growth inhibition at 96 hours. AID 504834. 320,000 tested, 6.9% active. P. falciparum luciferase reporter growth, 96 h. Potency, µM (titrated, usually from 28.7 µM), most hits filed as inhibitors; active means well fitted inhibition curve with a large enough effect; inconclusive means small, poorly fitted or top-dose-only effect, or another doubt; inactive means no such curve, though single readings can be large or run the other way
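Infected RBCs, 2% Hct / 0.05% parasitemia final; luciferase-reporter P. falciparum; cpd 96 h, 37 C, 5% CO2; luciferase detection reagent; luminescence.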
Shiga inhibitor – Shiga toxin inhibition | Vero cells, Shiga toxin protein synthesis inhibition reporter | AID 2315 | inhibition, % at 38.7 µM | 290,000 tested, 9.2% active; in the data active means inhibition mostly above about 28%, no sharp cut-off; inactive means mostly below about 43%
NS1 function inh – inhibitors of influenza NS1 protein function. AID 2326. 270,000 tested, 0.4% active. Potency, µM (titrated, usually from 46.1 µM); further: actives are rising curves; nearly all actives have a fitted effect of over 50% in size
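Recovery from NS1-induced slow growth read by OD600 in budding yeast switched to galactose assay medium (pH 6.0, -URA) at 1:100 dilution. Compound 23 nl per well; the matching strain lacking NS1 serves as control.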
Hits are given with their value; n = inactive; u = inconclusive; x = no result shown. Unless noted, the call rests on the fitted dose curve.

SMILES	Pf growth 48h	SARS PLP yeast	Cycloheximide cs	Pf growth 96h	Shiga inhibitor	NS1 function inh
O=C(CNS(=O)(=O)c1c(F)cc(F)cc1Br)OCC(=O)N1CCCC1=O	n	n	x	n	x	x
Cc1ccsc1/C=C(\C#N)C(=O)NC1CCS(=O)(=O)C1 (stereo unspecified)	u	n	n	n	n	x
CCCCC[C@H](O)/C=C/[C@H]1CCC(=O)[C@@H]1CCCCCCC(=O)N1CCCCC1CO (stereo partly specified)	9.3µM	n	n	u	n	n
CCN(CC)S(=O)(=O)c1cccc(C(=O)Nc2cccc(C)c2)c1	x	n	27	n	n	n
COc1ccc(C(=O)N2CC3(C)CC2CC(C)(C)C3)cc1 (stereo unspecified)	u	x	n	n	n	n
COc1cccc(CN2C(=O)C3CCCN3c3ccc(S(=O)(=O)N4CCOCC4)cc32)c1 (stereo unspecified)	1.04µM	n	n	1.17µM	n	n
Cc1cc(C)nc(NC(=O)Cc2ccc(Br)cc2)n1	n	n	n	u	n	x
CCC(C)(C(=O)NC1CCCC1)N(C(=O)CNC(=O)c1ccccc1)c1c(C)n(C)n(-c2ccccc2)c1=O (stereo unspecified)	n	n	n	u	n	x
COc1ccc(S(=O)(=O)N2CCCCC2)cc1NC(=O)Cc1sc(C)nc1-c1ccc(F)cc1	12µM	n	x	u	x	x
O=c1cc(-c2ccccc2)oc2ccccc12	n	n	x	n	x	x
Cc1ccc2c(CC(=O)NCC3(N4CCOCC4)CCCCC3)coc2c1C	u	n	x	9.3µM	x	x
Cc1occc1C(=O)N/N=C/C(Br)=C/c1ccccc1	n	n	39	u	86	x
Cc1ncc(CN2CCC(n3nccc3NC(=O)c3ccccc3)CC2)s1	n	n	n	n	n	n
Cc1nc(C)c(-c2csc(Nc3ncccc3C)n2)s1	n	n	42.6	n	55.8	n
Cc1ccc(C)c(CN2C(=O)C3CCCN3c3ccc(S(=O)(=O)N4CCOCC4)cc32)c1 (stereo unspecified)	1.04µM	u	n	u	n	n
COCCNC(=O)NC12CC3(C)CC(C)(CC(C)(C3)C1)C2	n	n	n	u	n	n
CCOC(=O)c1c(-c2ccccc2)oc2ccc(OCC(O)CNCCN(C)C)cc12 (stereo unspecified)	2.1µM	n	n	u	n	n
N#CCC(=O)Nc1ccc(C(=O)NCC2(N3CCOCC3)CCCCC2)cc1	12µM	n	x	10µM	x	x
Cc1ccc(C(=O)Nc2ccc(C(=O)N/N=C/c3ccccn3)cc2)cc1	u	n	25	n	31	n
CCC(CC)C(=O)N1CC(=O)Nc2ccc(F)cc2C1c1ccccc1 (stereo unspecified)	n	n	n	n	n	n
Cc1cc(F)ccc1S(=O)(=O)Nc1ccccc1C(=O)Nc1ccccc1-c1nc2ccccc2[nH]1	9.3µM	n	n	1.9µM	n	n
Cc1ccc(S(=O)(=O)N2CCN(CC(=O)NCC3(N4CCOCC4)CCCCC3)CC2)cc1	n	n	x	n	x	x
CC(C)Sc1nc(SCC(=O)O)c2c3c(sc2n1)COC(C)(C)C3	u	n	42.8	u	53.8	u
COc1ccc(-c2cc(=NCCCCCC(=O)O)c3cc(C)ccc3o2)cc1	n	n	n	u	n	x
O=C(COc1cccc(Cl)c1)Nc1cc(S(=O)(=O)N2CCOCC2)ccc1N1CCOCC1	n	n	n	u	n	n
SMILES	Pf growth 48h	SARS PLP yeast	Cycloheximide cs	Pf growth 96h	Shiga inhibitor	NS1 function inh
Cc1ccc(-n2cccn2)c(CN2CCC(CO)(CCc3ccccc3)CC2)c1	u	n	n	u	n	n
NC(=O)c1ccc(-n2nc(C(F)(F)F)c3c2CCCC3)cc1	n	n	19	n	n	n
COc1ccccc1C(c1nnnn1C(C)C)N1CCN(C(=O)c2ccco2)CC1 (stereo unspecified)	n	n	n	u	n	n
CCC1Oc2ccccc2N(CC(=O)N2CCOCC2)C1=O (stereo unspecified)	n	n	n	n	n	n
NC(=O)c1ccccc1N1CCCCC1	n	n	n	n	n	n
O=C(CN1C(=O)C2C3C=CC(C4CC34)C2C1=O)OCC(=O)c1ccccc1 (stereo unspecified)	n	n	n	u	n	n
COC(=O)N=Nc1c(O)[nH]c2ccc(Br)cc12	n	n	n	n	n	n
CCC(=O)N(Cc1c(C)nn(-c2ccccc2)c1Cl)c1ccc(Cl)cc1	10µM	u	n	n	n	n
Cc1ccc(N(CC(=O)Nc2cc(Cl)ccc2Oc2ccccc2)S(C)(=O)=O)cc1C	x	n	n	8.3µM	n	n
Cc1nc(N)sc1-c1csc(Nc2ncccn2)n1	n	n	44.3	n	42.1	x
CC(C)[C@H](NC(=O)c1ccccc1)C(=O)OCC(=O)N1CCCc2ccccc21	n	n	n	n	n	n
c1ccc(Cc2noc(CN3CCN(Cc4ccc5c(c4)OCO5)CC3)n2)cc1	n	n	n	n	n	n
CCOC(=O)c1c(CN2CCOCC2)n(C)c2cc(Br)c(O)c(CN(C)C)c12	10µM	n	n	u	n	u
COc1ccc(OCc2cc(C(=O)N(C)C(C)c3ccon3)no2)c(Cl)c1 (stereo unspecified)	n	n	34	u	73	n
O=c1[nH]c2ccccc2nc1-c1ccccc1	n	n	26	n	50	n
O=C(c1cccs1)c1ccc(-c2cccs2)s1	n	n	30	u	n	n
Cc1cccc(C)c1NC(=O)CSc1nnc(Cc2ccccc2)o1	n	n	n	12µM	n	n
CCOC(=O)Nc1ccc2nc(Sc3ccc(Cl)cc3)sc2c1	9.28µM	n	n	14.7µM	n	n
O=C(Nn1cnnc1)c1ccc(Cl)c(Cl)c1	n	n	n	n	x	n
COc1ccc(OCC(O)CNC2CCCC2)cc1 (stereo unspecified)	n	n	n	n	n	n
CCCc1nnc(NC(=O)CCC(=O)N2CCN(S(=O)(=O)c3ccc(C)cc3)CC2)s1	n	n	n	n	53	n
CN(C)Cc1cccc([N+](=O)[O-])c1O	n	n	n	n	n	n
CCOC(=O)c1sc(NC(=S)NC(=O)c2ccc(OC)cc2)nc1C	n	n	n	2.9µM	n	n
COc1ccc(S(=O)(=O)N2CCCCC2)cc1NC(=O)c1ccc(C)cc1	n	n	x	n	x	x
COC(=O)C1Cc2ccccc2CN1C(=O)CCl (stereo unspecified)	u	n	n	u	n	x
SMILES	Pf growth 48h	SARS PLP yeast	Cycloheximide cs	Pf growth 96h	Shiga inhibitor	NS1 function inh
COc1ccc(OCc2cc(C(=O)N(C)CC3CCCCO3)no2)c(Cl)c1 (stereo unspecified)	n	n	48	u	79	n
COc1ccc([N+](=O)[O-])cc1N(CC(O)CN(CC(C)C)CC(C)C)S(=O)(=O)c1ccccc1 (stereo unspecified)	9.3µM	n	n	u	n	n
CC1(C)Cc2c(C#N)c(SCCO)nc(N3CCOCC3)c2CO1	u	n	n	u	n	n
Cc1nn(-c2ccccc2)c(Cl)c1C(=O)NCc1ccccc1F	u	n	n	u	n	n
Cc1ccc(Nc2nc(CSc3nnc(-c4cccs4)o3)cs2)cc1	n	n	48	u	74	n
CCO/C=C/C(=O)N(C)CCC#N	n	n	n	12µM	n	n
